Screening data as filed in PubChem BioAssay.
Shown are actives, neighbours in structure and some others; about 11% of the full set was active somewhere.
hNpr1 antagonist = Natriuretic polypeptide receptor (hNpr1) antagonism - Primary qHTS; Atrial natriuretic peptide receptor 1 (Homo sapiens), P16066; HEK293 hNpr1 GloSensor cGMP, ANP-stimulated luminescence; Potency, µM (titrated, usually from 46.3 µM), most hits filed as inhibitors; 76,000 tested, 1.6% active; AID 1347048, 2019; calls by dose curve; further: nearly all actives have a fitted effect of over 60% in size
Target sequence (P16066 whole entry, looked up): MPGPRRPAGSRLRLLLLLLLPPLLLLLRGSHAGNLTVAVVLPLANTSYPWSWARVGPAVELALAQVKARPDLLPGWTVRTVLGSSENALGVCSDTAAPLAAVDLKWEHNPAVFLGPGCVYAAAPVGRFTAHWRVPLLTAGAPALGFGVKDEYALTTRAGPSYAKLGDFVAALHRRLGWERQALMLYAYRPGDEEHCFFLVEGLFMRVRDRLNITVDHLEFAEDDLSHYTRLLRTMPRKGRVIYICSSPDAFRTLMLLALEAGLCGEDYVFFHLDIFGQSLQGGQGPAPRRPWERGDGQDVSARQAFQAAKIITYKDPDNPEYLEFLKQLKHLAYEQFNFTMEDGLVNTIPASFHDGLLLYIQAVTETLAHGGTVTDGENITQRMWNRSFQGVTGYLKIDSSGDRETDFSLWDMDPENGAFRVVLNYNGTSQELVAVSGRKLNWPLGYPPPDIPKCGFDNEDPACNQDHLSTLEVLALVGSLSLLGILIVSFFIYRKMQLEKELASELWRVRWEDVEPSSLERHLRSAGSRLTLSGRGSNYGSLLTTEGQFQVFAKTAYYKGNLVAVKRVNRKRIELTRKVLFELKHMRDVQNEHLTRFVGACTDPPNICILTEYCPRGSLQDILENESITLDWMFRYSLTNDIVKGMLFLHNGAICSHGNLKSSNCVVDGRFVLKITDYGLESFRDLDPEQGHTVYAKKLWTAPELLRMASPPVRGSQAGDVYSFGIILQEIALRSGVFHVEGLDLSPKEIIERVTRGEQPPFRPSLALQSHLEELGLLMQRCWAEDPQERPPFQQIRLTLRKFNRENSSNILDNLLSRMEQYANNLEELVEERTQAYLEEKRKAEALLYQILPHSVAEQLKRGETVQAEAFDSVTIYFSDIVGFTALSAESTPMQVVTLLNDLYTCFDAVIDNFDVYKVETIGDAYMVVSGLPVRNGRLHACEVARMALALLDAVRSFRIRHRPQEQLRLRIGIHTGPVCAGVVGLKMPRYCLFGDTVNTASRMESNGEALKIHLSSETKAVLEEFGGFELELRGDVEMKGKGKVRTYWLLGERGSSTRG
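Compound pre-incubated 30 min at room temperature on GloSensor-loaded HEK293 cells stably carrying hNpr1 and the pGS-40F cGMP biosensor. Stimulation uses hNppA at 0.1 nM final; luminescence is taken at baseline and 20 min post-agonist.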
HEK cytotox = Cytotoxic Profiling in HEK 293 Cell Line of Diverse Libraries Using Quantitative High-Throughput Screening. HEK 293 viability, ATP luminescence (CellTiter-Glo), 48-72 h. Potency, µM (doses to about 115 µM), usual class: inhibitors. 94,000 tested, 6.6% active. AID 1345083, 2018; further: nearly all actives have a fitted effect of over 60% in size
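Cytotoxicity was scored by loss of ATP-coupled luminescence (CellTiter-Glo) in HEK 293 cells. Compound treatment ran 48 or 72 hr at 37 degree Celsius, 5% CO2, 95% humidity.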
FLuc inh = Firefly luciferase inhibition profiling of diverse chemical library using quantitative high-throughput screening; Luciferin 4-monooxygenase (Photinus pyralis), P08659; purified P. pyralis luciferase, luminescence, biochemical; Potency, µM (highest dose often 115 µM), hits mostly inhibitors; 76,000 tested, 2.5% active; further: nearly all actives have a fitted effect of over 65% in size
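FLuc 10nM, D-luciferin 10uM, ATP 10uM, Mg acetate 10mM, Tris acetate pH 7.5, Tween/BSA; cpd qHTS; enzyme added last; CCD luminescence.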
3T3 cytotox = Cytotoxic Profiling in NIH 3T3 Cell Line of Diverse Libraries Using Quantitative High-Throughput Screening; Potency, µM (highest dose often 96.7 µM), hits mostly inhibitors; AID 1345082, 2018; 94,000 tested, 4.3% active; NIH 3T3 viability, CellTiter-Glo ATP luminescence, 48-72 h; further: nearly all actives have a fitted effect of over 55% in size
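First NIH 3T3 cells are plated at 400 cells/well; next compound is pinned in; then plates incubate 48 or 72 hr at 37 °C; finally CellTiter-Glo is added and luminescence read after 10 min.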
Each line names hits and unclear results; the compound was inactive in the other large screens. Unless noted, the call rests on the fitted dose curve; in most records, active means well fitted curve in the direction sought with a large enough effect; inconclusive means small, poorly fitted or top-dose-only effect, or another doubt; inactive means no such curve, though single readings can be large; an effect the other way counts as inactive or inconclusive.

O=C(NCCc1ccccc1)C1CCN(C(=O)c2ccc(-c3cccs3)cc2)CC1	none (no result: hNpr1 antagonist, FLuc inh)
COc1ccc(-c2cc(N3CCCN(C(=O)c4nn(C)c5ccccc45)CC3)n[nH]2)cc1	HEK cytotox inconclusive, 3T3 cytotox inconclusive
O=C(CCN1c2ccccc2Sc2ccccc21)N1CCCC(c2nc(C3CCOCC3)no2)C1 (centres undefined)	HEK cytotox 39.8µM, 3T3 cytotox inconclusive
O=C1NCc2ccccc2CC12CCN(Cc1c(F)cccc1Cl)CC2	none (no result: hNpr1 antagonist, FLuc inh)
Oc1cccc(-c2cc3c(cn2)NCCN(Cc2ccccc2)C3)c1	HEK cytotox inconclusive, 3T3 cytotox inconclusive
O=C(COc1ccc(F)cc1)N1CC(c2nnc(-c3ccncc3)o2)C2(CCOCC2)C1 (centres undefined)	none
CCCN1C(=O)CCc2cc(NC(=O)c3ccc(OC(F)(F)F)cc3)ccc21	hNpr1 antagonist inconclusive, HEK cytotox inconclusive, FLuc inh inconclusive, 3T3 cytotox 39.8µM
OCc1cccc(-c2ccc3ncc(Nc4ccccc4Cl)n3n2)c1	HEK cytotox 89µM, FLuc inh 22µM, 3T3 cytotox inconclusive
O=C(C1CCOC1)N1CC(Oc2ccc(-c3nc(-c4ccccc4)no3)cc2)C1 (centres undefined)	hNpr1 antagonist 3.2µM, HEK cytotox inconclusive, FLuc inh 14µM, 3T3 cytotox inconclusive
O=C(O)CCn1ncc2cc(OCC3CCN(C(=O)Oc4ccccc4)CC3)ccc21	3T3 cytotox 28µM (no result: hNpr1 antagonist)
COc1ccc(CNC(=O)c2c(C)nc3cnccn23)cc1	none (no result: hNpr1 antagonist, FLuc inh)
CN(C)c1ccc(CN2CCC3(CC2)CC(=O)c2ccccc2O3)cc1	none
CC(C)Cc1ccc(S(=O)(=O)N2CCCC(Cn3cnc4cccnc43)C2)cc1 (centres undefined)	HEK cytotox 45µM, 3T3 cytotox inconclusive
C=CCN1CCN(Cc2cccc(OCC(O)CN(C)C3CCCCC3)c2)CC1 (centres undefined)	HEK cytotox inconclusive
COCC1CN(C)CC12CCN(S(=O)(=O)c1ccc3c(c1)CCC3)CC2 (centres undefined)	HEK cytotox inconclusive, 3T3 cytotox inconclusive
CC(C)Nc1nccc(C2(c3ccccc3Cl)CCNCC2)n1	HEK cytotox inconclusive
Cc1oc(C(O)c2ccccc2F)nc1C(=O)Nc1ccccc1 (centres undefined)	HEK cytotox inconclusive, FLuc inh inconclusive, 3T3 cytotox inconclusive
COCCCNC(=O)c1cnc2n[nH]c(-c3ccccc3)c2n1	HEK cytotox 100µM, 3T3 cytotox inconclusive
O=C(c1cccc(OC(F)(F)F)c1)N1CCN(c2cc(-c3ccc(F)cc3)[nH]n2)CC1	hNpr1 antagonist inconclusive, HEK cytotox inconclusive, 3T3 cytotox 35µM
COc1cccc(-c2nnnn2[C@H]2CO[C@H]3[C@@H]2OC[C@@H]3NC(=O)c2ccc(N(C)C)cc2)c1	hNpr1 antagonist 16µM, HEK cytotox inconclusive, FLuc inh inconclusive, 3T3 cytotox inconclusive
Cc1noc2c(N3CCNC(=O)C3)cc(-c3cccs3)nc12	HEK cytotox inconclusive, 3T3 cytotox 31.6µM
Cc1noc2c(NC3CCC(O)CC3)cc(-c3cccnc3)nc12 (centres undefined)	3T3 cytotox 25.1µM
Cc1cc(C)c(C#N)c(-c2ccc(C(C)N3CCOCC3)cc2)n1 (centres undefined)	hNpr1 antagonist inconclusive, HEK cytotox inconclusive, 3T3 cytotox inconclusive
CSc1ccc(CN2CCC(CO)(CN3CCCC3)CC2)cc1	HEK cytotox inconclusive, 3T3 cytotox inconclusive
CC1Oc2ccc(NC(=O)c3ccc(F)cc3)cc2CN(Cc2ccccc2F)C1=O (centres undefined)	HEK cytotox 45µM, 3T3 cytotox inconclusive
O=C(NC1CCCN(c2cc(-c3ccc(F)cc3)[nH]n2)C1)c1ccccn1 (centres undefined)	HEK cytotox inconclusive, FLuc inh inconclusive, 3T3 cytotox inconclusive
O=C1NCCOCCCN(C(=O)Nc2ccc3c(c2)OCCO3)[C@H]2CCCC[C@@H]12	FLuc inh 31.6µM
CN(CC(=O)N1CCC(CCOc2ccc(F)cc2)C1)S(=O)(=O)c1cccs1 (centres undefined)	hNpr1 antagonist inconclusive, HEK cytotox 50µM, 3T3 cytotox inconclusive
Cc1noc(C)c1-c1cc2cc(CN(C)C)oc2c(NCCOc2ccccc2)n1	HEK cytotox inconclusive, 3T3 cytotox 79µM
CN1CC2(CCCN(CC3CC3)C2)c2cc(C(=O)NCCOc3ccccc3)ccc21 (centres undefined)	HEK cytotox 100µM, 3T3 cytotox 79.4µM
COc1ccccc1NC(=O)Cn1c(=O)n(-c2ccccc2)c(=O)c2c1cc(C)n2C	none
CN1CCC(Oc2ccc(C(=O)NCCc3ccccn3)cn2)CC1	FLuc inh 40µM
CCNC(=O)N1CCC2(CC1)CN(c1ccccc1)C2=O	none
Cc1ccsc1C(=O)N1CCC2(CC1)N=C(c1ccc(Cl)cc1)NO2	hNpr1 antagonist inconclusive, HEK cytotox inconclusive, 3T3 cytotox inconclusive
O=c1cc(-c2cccnc2)oc2c(-c3ccccc3F)nccc12	HEK cytotox inconclusive, 3T3 cytotox 20µM
CC(C)NC(=O)C[C@@H]1CCNC[C@@H]1Cc1cc(-c2ccc(C(C)(C)C)cc2)on1	HEK cytotox 39.8µM, 3T3 cytotox 35.5µM
COC[C@@H]1CN(C(=O)c2ccc(C)cn2)C[C@H]1c1nc(C2CC2)no1	none
CCNc1cc(N2CCC(CCC(=O)N3CCN(c4ncccn4)CC3)CC2)ncn1	hNpr1 antagonist inconclusive, HEK cytotox 50µM, 3T3 cytotox inconclusive
CC(=O)Nc1cccc(OCc2nnc(C(=O)N3CCC[C@@H]3c3ccc(Br)cc3)n2Cc2ccccc2)c1	HEK cytotox 32µM, 3T3 cytotox 22µM
O=C(Nc1cnc(-c2cccc(Cl)c2)nc1)C1CCCO1 (centres undefined)	hNpr1 antagonist inconclusive, HEK cytotox inconclusive, FLuc inh 2.8µM
COc1cccc(Nc2cnc3ccc(-c4ccc(OC)c(OC)c4)nn23)c1	HEK cytotox 56µM, 3T3 cytotox 22µM
O=C(NC1CCCN(c2ccc3nnc(-c4ccccc4)n3n2)C1)c1ccccn1 (centres undefined)	HEK cytotox 28µM, 3T3 cytotox inconclusive (no result: hNpr1 antagonist, FLuc inh)
Cc1cnc(CCNC(=O)c2nccn2C)n1Cc1ccccc1	HEK cytotox inconclusive (no result: hNpr1 antagonist, FLuc inh)
O=C1NCCCCCCN(Cc2ccncc2)[C@@H]2CN(C(=O)Nc3ccccc3)CC[C@H]12	3T3 cytotox inconclusive
Cn1ncc2c(-c3ccc(Cl)cc3Cl)cc(C(=O)N3CCN(c4ncccn4)CC3)nc21	HEK cytotox 32µM, 3T3 cytotox 45µM (no result: hNpr1 antagonist, FLuc inh)
